Molecules are shown by their SMILES. Unmarked numbers belong to inactive results. Results filed as inconclusive are left out. Activity calls are given as the source filed them. Calls come from the whole dose curve; as a rule, active = well fitted curve in the direction sought with a large enough effect; inconclusive = small, poorly fitted or top-dose-only effect, or another doubt; inactive = no such curve, though single readings can be large; an effect the other way counts as inactive or inconclusive.

The values that follow come from PubChem BioAssay (NCATS).

Assay [1] deals with Glutathione peroxidase 1 (Homo sapiens) (UniProt P07203). Nature of the assay: Primary qHTS Assay for Inhibitors of Recombinant Selenoprotein Glutathione Peroxidase 1 (GPX1) (AID 1845191). For activity, negative = inhibition: % is set by controls: 0 for no effect and ±100 for the full control effect. Note: nearly all actives have a fitted effect of over 65% in size. In short, it runs like this: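 GR-coupled assay: compounds preincubated 30 min at room temperature with GPX1, then reaction started with CHP; final 10 nM GPX1, 1 mM GSH, 0.5 mM CHP, 0.5 mM NADPH, 100 nM GR, 0.01% BSA, pH 7.5 Tris buffer. NADPH fluorescence (340/450 nm) read at 0 and 15 min.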

Assay [2] concerns the target Phospholipid hydroperoxide glutathione peroxidase GPX4 (Homo sapiens) (UniProt P36969). Nature of the assay: Primary qHTS Assay for Inhibitors of Recombinant Selenoprotein Glutathione Peroxidase 4 (GPX4) (AID 1845192). For activity change, negative = inhibition: series mostly up to about 50 µM; % is set by controls: 0 for no effect and ±100 for the full control effect. Note: nearly all actives have a fitted effect of over 65% in size. Put shortly: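 GR-coupled assay: recombinant GPX4 preincubated 30 min with compound at room temperature; final 200 nM GPX4, 1 mM GSH, 0.5 mM cumene hydroperoxide, 0.5 mM NADPH, 100 nM GR, 0.01% BSA, pH 7.5 Tris. NADPH fluorescence (340/450 nm) read at 0 and 15 min.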

Assay [3] addresses Luciferin 4-monooxygenase (Photinus pyralis) (UniProt P08659). In words: Primary firefly luciferase (FLuc) qHTS assay for identification of artifact compounds. (AID 1845220).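 For activity change, negative = inhibition: series mostly up to about 54 µM; plate controls were DMSO vehicle for no effect and no enzyme for full effect.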 Note: nearly all actives have a fitted effect of over 60% in size. In short, it runs like this:
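D-luciferin and ATP (10 uM each, final) in Tris acetate buffer pH 7.6 were incubated with compounds for 15 min at room temperature. The reaction was started with 10 nM Photinus pyralis luciferase and luminescence read after 5 min. Percent inhibition was fitted to a 4-parameter Hill equation.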

Assay [4] in a line: Primary fluorescence-based thiol-reactive (MSTI) qHTS assay for identification of artifact compounds. (AID 1845221). For activity change, negative = thiol reactive: series mostly up to about 54 µM. Note: nearly all actives have a fitted effect of over 65% in size. Note: potency is the fitted concentration of half-maximal effect. In short, it runs like this: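 Compounds were incubated 1 h at room temperature in the dark with the MSTI probe (4 uM) in PBS pH 7.4, 2% DMSO. Signals were normalized between Acetyl-MSTI and MSTI.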
In assay [5] the test system is Nanoluciferase (engineered Oplophorus gracilirostris luciferase). Nature of the assay: Primary Nanoluciferase (NLuc) qHTS assay for identification of artifact compounds. (AID 1845222).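 Note: series mostly up to about 54 µM; 0% = DMSO and -100% = no enzyme.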 In short, it runs like this:
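Diluted conditioned medium from NLuc-expressing S16 cells treated with compounds for 15 min at room temperature, then Nano-Glo substrate added; luminescence read after 5 min. Percent inhibition versus no-enzyme and DMSO controls fitted to 4-parameter Hill equation.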

Assay [6] can be described thus: Primary redox qHTS assay for identification of artifact compounds. (AID 1845223).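 Note: 0% = DMSO and 100% = reference compound.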 Put shortly:
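Amplex Red (25 uM) and HRP (250 mU/mL) in HBSS, with compounds for 15 min, then 250 uM DTT for 30 min, room temperature, dark. Fluorescence 525/598 nm read; normalized to DMSO and 10 uM DA3003; Hill fit.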

Glutathione peroxidase 1 (Homo sapiens), sequence (P07203 whole entry, looked up): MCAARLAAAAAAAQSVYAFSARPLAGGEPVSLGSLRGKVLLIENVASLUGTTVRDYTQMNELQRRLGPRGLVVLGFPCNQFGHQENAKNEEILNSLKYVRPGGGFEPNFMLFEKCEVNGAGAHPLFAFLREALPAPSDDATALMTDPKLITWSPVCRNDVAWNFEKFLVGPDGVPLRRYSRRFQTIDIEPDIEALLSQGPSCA
Phospholipid hydroperoxide glutathione peroxidase GPX4 (Homo sapiens), sequence (P36969 whole entry, looked up): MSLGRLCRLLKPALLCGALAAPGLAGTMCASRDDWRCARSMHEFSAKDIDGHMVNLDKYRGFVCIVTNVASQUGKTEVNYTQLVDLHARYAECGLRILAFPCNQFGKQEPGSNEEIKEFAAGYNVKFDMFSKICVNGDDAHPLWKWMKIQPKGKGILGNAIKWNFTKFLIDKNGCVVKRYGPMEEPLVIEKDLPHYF

For `CC(=O)O[C@@H]1[C@H](OC(C)=O)C[C@@]2(C)C(CC[C@@H](C)[C@]23Cc2c(O)cc4c(c2O3)CN([C@@H](CCC(=O)O)C(=O)O)C4=O)C1(C)C` (stereo not given in full), the Potency entry in assay [1], in assay [2], in assay [3], in assay [4], in assay [5] and in assay [6] was “inactive” in each case.

With `Cc1ccc(Cl)cc1N(CC(=O)Nc1c(F)cccc1F)S(C)(=O)=O`, the Potency result in assay [1], in assay [2], in assay [3], in assay [4], in assay [5] and in assay [6] was “inactive” each time.

Regarding `CC1(C(=O)O)CCCC2(C)C3CCC4CC3(CCC12)CC4C(=O)O` (stereo not given), the Potency entry in assay [1], in assay [2], in assay [3], in assay [4], in assay [5] and in assay [6] was “inactive” each time.

`COC(=O)CCC1(C)C(C(C)(C)O)C(O)CC2(C)Oc3c(C)c4c(c(OC)c3CC21)C(=O)OC4` (stereo not given): the Potency entry in assay [1], in assay [2], in assay [3], in assay [4], in assay [5] and in assay [6] was “inactive” each time.

For `CC(=O)N[C@H]1[C@H](O[C@H]2CC[C@]3(C)C4CC=C5[C@@H]6CC(C)(C)CC[C@]6(C(=O)O)[C@H](O)C[C@@]5(C)[C@]4(C)CC[C@H]3C2(C)C)O[C@H](CO)[C@@H](O)[C@@H]1O` (stereo not given in full), the Potency result in assay [1], in assay [2], in assay [3], in assay [4], in assay [5] and in assay [6] was “inactive” each time.

With `CC1=CCC(O)C2(C)CCC3C(C)C(=O)OC3C12` (stereo not given), the Potency entry in assay [1], in assay [2], in assay [3], in assay [4], in assay [5] and in assay [6] was “inactive” each time.

As for `CC1C2=CC(=O)OC2(O)CC2C1C(OC(=O)c1ccccc1)C(OC(=O)c1ccccc1)C1(O)C2(C)CCC(O)C1(C)C(=O)O` (stereo not given), the Potency result in assay [1], in assay [2], in assay [3], in assay [4], in assay [5] and in assay [6] was “inactive” each time.

As to `COc1cc(C2CC(=O)Nc3c2cc(Br)c2ccccc32)cc(OC)c1OC` (stereo not given), the Potency result in assay [1], in assay [2], in assay [3], in assay [4], in assay [5] and in assay [6] was “inactive” each time.

With `C=CC(C)(O)CC/C=C(\C)C(=O)O[C@@H]1[C@@H](O)[C@H](OC(C)(C=C)CC/C=C(\C)C(=O)O[C@@H]2O[C@H](CO)[C@@H](O)[C@H](O)[C@H]2O)O[C@H](CO)[C@H]1OC(=O)/C(C)=C/CCC(C)(O)C=C` (stereo not given in full), the Potency result in assay [1] and in assay [2] was “inactive” throughout. In addition, the activity change, negative = inhibition in assay [3] was 0.429% [at 11.6 µM]. In assay [4], the activity change, negative = thiol reactive is 71.6% [at 11.5 µM]. Moreover, the activity, negative = inhibition in assay [5] is 0.542% [at 11.6 µM]. Further, in assay [6], the redox activity (% of DA3003) was -5.92% [at 11.5 µM].

Consider `Nc1ccc(-n2nc(C(F)(F)F)cc2C(F)(F)F)cc1`, for which the Potency result in assay [1], in assay [2], in assay [3], in assay [4], in assay [5] and in assay [6] was “inactive” in each case.

In the case of `C[C@]1(O)CC[C@@H]2C(C(=O)O)=CO[C@@H](O[C@@H]3O[C@H](COC(=O)/C=C/c4ccc(O)c(O)c4)[C@@H](O)[C@H](O)[C@H]3O)[C@@H]21`, the Potency result in assay [1], in assay [2], in assay [3], in assay [5] and in assay [6] was “inactive” each time. The Potency in assay [4] was 3.27 µM (active).

Take `COc1cc(/C=C/C(=O)O[C@@H]2C[C@@](O)(C(=O)O)C[C@@H](O)[C@@H]2O)ccc1O`: the Potency result in assay [1], in assay [2], in assay [3], in assay [5] and in assay [6] was “inactive” throughout. Also, in assay [4], the Potency was 6.56 µM (active).

With `C=C1CC23CC(=O)C4C(CO)(CO)CCCC4(C)C2CCC1C3` (stereo not given), the Potency entry in assay [1], in assay [2], in assay [3], in assay [4], in assay [5] and in assay [6] was “inactive” in each case.

For the compound `Cn1cc(-c2c[nH]c3ncnc(N4CCOCC4)c23)cn1`, the Potency entry in assay [1], in assay [2], in assay [3], in assay [4], in assay [5] and in assay [6] was “inactive” throughout.

Take `C=C(C)[C@@]1(O)C[C@@]2(C)C(=CC1=O)CC[C@@H](O)[C@@H]2C`: the Potency result in assay [1], in assay [2], in assay [3], in assay [4], in assay [5] and in assay [6] was “inactive” each time.

Consider `COC(=O)C(CC1CCCC1)c1ccc(S(C)(=O)=O)cc1` (stereo not given), for which the Potency entry in assay [1], in assay [2], in assay [3], in assay [4], in assay [5] and in assay [6] was “inactive” throughout.

Consider `CC1(C)CC[C@]2(C(=O)O[C@@H]3O[C@H](CO)[C@@H](O)[C@H](O)[C@H]3O)CC[C@]3(C)C(=CCC4[C@@]5(C)C[C@H](O)[C@H](O[C@@H]6OC[C@@H](O)[C@H](O)[C@H]6O)[C@@](C)(CO)C5CC[C@]43C)C2C1` (stereo not given in full), for which the Potency result in assay [1] and in assay [2] was “inactive” throughout. Moreover, the outcome in assay [3] was “inactive [at 11.6 µM]”. Further, the activity change, negative = thiol reactive in assay [4] was 298% [at 11.5 µM]. In addition, the activity, negative = inhibition in assay [5] is 3.66% [at 11.6 µM]. Besides, in assay [6], the redox activity (% of DA3003) was 17.7% [at 11.5 µM].

Consider `CC1(C)CC[C@]2(C(=O)O[C@@H]3O[C@H](CO)[C@@H](O)[C@H](O)[C@H]3O)CC[C@]3(C)C(=CCC4[C@@]5(C)CC[C@H](O[C@H]6O[C@H](CO)[C@@H](O)[C@H](O[C@@H]7O[C@H](CO)[C@@H](O)[C@H](O)[C@H]7O)[C@H]6O)C(C)(C)C5CC[C@]43C)[C@@H]2C1` (stereo not given in full), for which the Potency result in assay [1] and in assay [2] was “inactive” in each case. The activity change, negative = inhibition in assay [3] is 0.281% [at 11.6 µM]. In assay [4], the activity change, negative = thiol reactive is 168% [at 11.5 µM]. The activity, negative = inhibition in assay [5] is -0.923% [at 11.6 µM]. In assay [6], the redox activity (% of DA3003) is 12.2% [at 11.5 µM].

As to `C[C@@]1(O)[C@H](O)[C@@H](CO)O[C@H]1n1cnc2c(=O)[nH]c(N)nc21`, the Potency result in assay [1], in assay [2], in assay [3], in assay [4], in assay [5] and in assay [6] was “inactive” throughout.

Regarding `CC(=O)O[C@H]1C[C@@H](O)C(C)(C)C2C[C@@H](OC(C)=O)[C@@]3(C)C4=CCC(C(CO)CC(O)C5OC5(C)C)[C@]4(C)CCC3[C@]21C` (stereo not given in full), the Potency entry in assay [1], in assay [2], in assay [3], in assay [4], in assay [5] and in assay [6] was “inactive” each time.
